PMC12864922, “TDP-43 directly inhibits mRNA accumulation in neurites through modulation of mRNA stability”
The full ranking holds about 9,900 sequences; the median of “r (bound/input frequency ratio)” is about 0.7, and the highest 2% start at about 6.5. The list comes from a sample in which the highest values are over-represented; it also holds similar and randomly drawn sequences.

B1: ENSMUSG00000061578.897|Ksr2|214:218 (ssRNA)
RNA: GGGAGUUCUACAGUCCGACGAUCGCUUCGAUAUCCGCAUGCUAUCCUGGGACACUACCCAAACCCUAGCACUCUCCCAGUGACUCUCCUAUGAGUACAUAUGCCAUCCUGCUUCCUUUGUGGCAAAACCCUGGGUCACCCAGAGACAGAUUUCCCAGAAUCCCUGGGCCACUUCUCAAUUCUACCCAUGACAGACAUGUCCCAUCCAUGAGCCCAGAUAGUCAAAGACUUCAGCACAAGGGUGUUUAGAGUAGGCACACACGAAGUAUCAAUAAGGUUAUUGAGAUGAGGAUUUAGAAAGAUCCUCUUGCGGUCGCACUAGUGUGGAAUUCUCGGGUGUCAAGG
B2: ENSMUSG00000090935.723|Synj2bp (ssRNA)
RNA: GGGAGUUCUACAGUCCGACGAUCGCUUCGAUAUCCGCAUGCUAAACAUUGUUUUAUUCCUAGGUGCUCAGGACAGACUGAUCAACCUCCAGUAACAUAUGUGGUUAGUAAGUGCUUCAGCUUGUGUAGCCAUUAAUAACCAAGUCAUAGGAUUGUGAAUCUAAAAUACUCCUGGGUAAAAUUUGUAUUAGAAUGGAAAAAAAAAUGAGGGUCAGAAAGGUGAGCUAACUUCAAGUUAGAUACUCCCCUCUAUUUUGGUCUCAAAUUUGUUUUAGUGUGUCCACAACAUGAAAACAUACAAAAACUCUUGCGGUCGCACUAGUGUGGAAUUCUCGGGUGUCAAGG
B3: ENSMUSG00000058297.523|Spock2 (ssRNA)
RNA: GGGAGUUCUACAGUCCGACGAUCGCUUCGAUAUCCGCAUGCUAUGGGUGGGCACAGGUCUGCCUUGCUCCAGCCCCCUCCCUUGGUUUCUGUUGGUACCCAUUUGGCUUUUAUCUGCUUUCUGCUUCACCACUAAGUGCGUAGGUGGGGUCUUUUGAUAUCGGCUCCCCAAAGCCCAAGCCCACAGCCCUAGGAGAGAACCAGGGGCCCAUCUUUGACACCUGGGCCAUCACGAGCCCUCCCGCCUGCAGUUGUCCUAGGGAAAGACCUGGGGGUGCAAAAGGAGAUUCAAGACAUCCGUACCCUCUUGCGGUCGCACUAGUGUGGAAUUCUCGGGUGUCAAGG
B4: ENSMUSG00000004113.207|Cacna1b|52:56;242:246 (ssRNA)
RNA: GGGAGUUCUACAGUCCGACGAUCGCUUCGAUAUCCGCAUGCUAAGGAAGCAUCGGGUGGAUUGGGUGGGAGCUGCUCAGAGCAGCACGGGGGCUACACACUUAGGGACAUUGACAGUGUCCAUCAGCAUGUCAGAGAAGCAGCUGUAGUGCCCGUGUUUCUCCCUGAGUCAUGGGUUCUGAAGAAGCCAGAGCGGCACAAUGCGUGCUUGCAUGAGGCACUUUCAGCCUUUUUAAAUCUGACUCUCAGGGAUGGGAUGCCUGCCAAGUAGGGUGUAAUCUCUGUACACAUUUUAAAACAACAACUCUUGCGGUCGCACUAGUGUGGAAUUCUCGGGUGUCAAGG
B5: ENSMUSG00000032194.344|Kank2 (ssRNA)
RNA: GGGAGUUCUACAGUCCGACGAUCGCUUCGAUAUCCGCAUGCUAAACACCCACCAGUCUCUCCUCUCCUUCCCGCUAUACUCCAGUUUUCUUUCUACUCUGUGACCACGGUACAUCCAUGAAGACAGUGUUACACGUAAAUGAAGUAUUCUUUUCUUGUAAUCAUAUUUUAGAAAGUAAAAGGACUUAAUAAAGCUACAAAUAAAAACAUUGCCUCGUGUCUGUUUGUUCUCCUUCUUUUUAGGCUAGCCUUGAACUCCUGAUCCUCCUGCCUUCCAUCUCCCAAGUGCUGGGAUGACAGGCACCUCUUGCGGUCGCACUAGUGUGGAAUUCUCGGGUGUCAAGG
B6: ENSMUSG00000004113.341|Cacna1b|1:8;11:16 (ssRNA)
RNA: GGGAGUUCUACAGUCCGACGAUCGCUUCGAUAUCCGCAUGCUACACACACAAGCACACAUCAGCAAGUGGCUAUUGUCAACCAUAGGGCUAUGCAACAAAAGACACAUUACUAGAAACAAAACACAAGACCACCACUUGGUCUAGGGUUUCAGCAUGAUUGUGACCAAACCUUUUAUAGAAUUUCCUUAUACAAAGGCACAAUACCCUGAAACUUUAACAGAGUAUUUUAUUCCAGUAGGGUAAAAUUAAACGGGACUCUUGGACUGCGCAUGUGACUGCACCCACGUUGCAACAGAGAAGGACUCUUGCGGUCGCACUAGUGUGGAAUUCUCGGGUGUCAAGG
B7: ENSMUSG00000061578.75|Ksr2 (ssRNA)
RNA: GGGAGUUCUACAGUCCGACGAUCGCUUCGAUAUCCGCAUGCUAAUGGAACCAGAAACAAUACACCUGCUCCGUUGUCAAGGCUUCUAGGCCAAGGUCAGGGUAGGGAGGUGGGGUGGGUUAAACUUGCAAACAUCUGAUUUUAGAGGUCCCAUUCCAAGAUGGAAGUCACCGGUUGCCGCUGAGCACACAAUUCUGAAGGACAGUAGGCAGUCCUGCAGGUCUUUUUUAGCACAGGGCCUCUCUGGGGACCAGUCCCUGGCCUUCACCCUUCUCCCAUUUUGUAAGAACACUGUUCUAACUCACUCUUGCGGUCGCACUAGUGUGGAAUUCUCGGGUGUCAAGG
B8: ENSMUSG00000034801.114|Sos2 (ssRNA)
RNA: GGGAGUUCUACAGUCCGACGAUCGCUUCGAUAUCCGCAUGCUACCCCAGGUGAUCAGCAGCAUUGCUUCCUCGGCUCCCCAGUGCUGCCCUAGGCCAGUAUAAAGACUCUGUAUUGCACUGUAGACUCUGCUAGCAGACGGCACUGAGAGGAGCCAGCGCUCGAGGGCGUUCUCACGCCUGACUGAUAGAUACCUUUUUAGGGUGAUGAACUUACACAGAUGCAGAAGAUAUGGGGUGGUGGUCCUGGGUUUUAACCCUCUGACCGUCUUCUAGCUUCUAAUUUUGUUUGGUUUUUACAUCUACUCUUGCGGUCGCACUAGUGUGGAAUUCUCGGGUGUCAAGG
B9: ENSMUSG00000061578.1547|Ksr2|98:102 (ssRNA)
RNA: GGGAGUUCUACAGUCCGACGAUCGCUUCGAUAUCCGCAUGCUAUUUAUAAAGUUUUCUACACUUCUCAAAAAAAAAAAUAUUUCUAACCUUGGCUGUUGGACAGUCUGUGAGCCUGUGAGCCGGCAAGCCUGUUGUUUCUACACAUUAGUGCAAUGUUAGUGAGAAUCCAGUGUCUGAGUUAUUAAUGCCAAUAAAGAAUUUGAGAAUUACUGCAUCCGCUGCUGUCACUCCAGGUCAGAACUCUGCUGUUGUCUGUUGGAUGGAAGGAAGCUCCAGAGUGAGGAACAAUGGUUGCUAACUGCCUCUUGCGGUCGCACUAGUGUGGAAUUCUCGGGUGUCAAGG

Molecular target: TDP-43 (Homo sapiens, UniProt Q13148 1-414)
Experiment: RNA Bind-n-Seq with designed 260-mer pool; 25 mM Tris-HCl, 150 mM KCl, 3 mM MgCl2, BSA (printed 500 mg/mL), 20 units/mL SUPERase IN; pH not stated; 500 nM RNA pool, 1 h, 4 C; TDP-43 5, 50, 500 nM; high values mean tight binding
Details: protein: recombinant; tags: SBP (GST cleaved off with PreScission; pGEX-GST-SBP)
Method in brief: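 Binding (R) is the ratio of each oligo's mapped-read-normalized abundance in the bound fraction to its abundance in the input. To obtain it, SBP-tagged recombinant TDP-43 (5, 50 or 500 nM) on streptavidin beads was incubated with 500 nM of an in vitro-transcribed 260-nt 3′ UTR oligo pool for 1 h at 4 °C in 25 mM Tris-HCl, 150 mM KCl, 3 mM MgCl2, BSA and SUPERase IN. The RNA retained after washing was released with biotin, then reverse transcribed, amplified by PCR and sequenced.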

TDP-43, sequence (Q13148 whole entry): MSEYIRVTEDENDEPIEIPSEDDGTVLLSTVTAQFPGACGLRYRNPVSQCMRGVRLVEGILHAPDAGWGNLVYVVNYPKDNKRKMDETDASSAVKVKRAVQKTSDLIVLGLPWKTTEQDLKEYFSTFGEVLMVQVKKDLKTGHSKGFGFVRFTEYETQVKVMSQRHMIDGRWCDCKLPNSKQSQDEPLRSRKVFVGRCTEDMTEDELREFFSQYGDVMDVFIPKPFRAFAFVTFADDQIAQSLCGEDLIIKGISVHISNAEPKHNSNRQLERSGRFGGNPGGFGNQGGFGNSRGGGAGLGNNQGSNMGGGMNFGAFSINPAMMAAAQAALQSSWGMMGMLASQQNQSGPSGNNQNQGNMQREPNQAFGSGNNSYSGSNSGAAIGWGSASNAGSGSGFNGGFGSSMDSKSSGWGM

Binder | binding signal
B1 | 0.295 R (bound/input frequency ratio)
B2 | 0.199 R (bound/input frequency ratio)
B3 | 0.928 R (bound/input frequency ratio)
B4 | 0.888 R (bound/input frequency ratio)
B5 | 0.585 R (bound/input frequency ratio)
B6 | 0.234 R (bound/input frequency ratio)
B7 | 0.151 R (bound/input frequency ratio)
B8 | 0.44 R (bound/input frequency ratio)
B9 | 0.38 R (bound/input frequency ratio)
